SARS PLpro yeast: SARS-CoV PLP inhibition in yeast | actives 0.19% (n = 330,000) | S. cerevisiae expressing SARS-CoV PLpro, growth rescue | Potency, µM (highest dose often 32.9 µM), for inactives: at the highest dose activity, positive = growth rescue, most hits filed as activators; calls by dose curve; also: potency is read from the fitted curve at half-maximal effect; 0% is about no effect; nearly all actives have a fitted effect of over 55% in size
Pf growth 48h: inhibits P. falciparum growth in the first generation, 48 h. actives 5.9% (n = 310,000). Potency, µM (top dose mostly 28.7 µM), inactives show at the top dose activity change, negative = inhibition, hits mostly inhibitors. P. falciparum luciferase growth in erythrocytes, 48 h. AID 504832; also: potency is read from the fitted curve at half-maximal effect; % is scaled to controls: 0 for no effect and ±100 for the full control effect
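Luminescence readout; reporter = integrated firefly luciferase in P. falciparum. RBC culture at 2% hematocrit, 0.1% parasitemia final, 37 C/5% CO2; decreased signal taken as growth inhibition.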
NS1 function inh: influenza NS1 inhibition; AID 2326; actives 0.4% (n = 270,000); Potency, µM (doses to about 46.1 µM), for the others: at the top dose activity, positive = more growth; calls by dose curve; also: potency is read from the fitted curve at half-maximal effect; actives are rising curves; nearly all actives have a fitted effect of over 50% in size
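Read-out: OD600 growth recovery of NS1-expressing budding yeast. Cells grown overnight at 30C in -URA glucose medium, washed, resuspended and diluted 1:100 in 2% galactose assay medium, pH 6.0. Same strain lacking NS1 served as positive control.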
Cycloheximide cs: affects cycloheximide protein synthesis inhibition readout, counter-screen. cell reporter, cycloheximide protein synthesis inhibition counterscreen. max response, %. actives 12% (n = 300,000). AID 2314; in the data active = max response mostly above about 13%, no sharp cut-off; inactive = mostly below about 14%; also: read at 38.3 µM for the half of the compounds with a filed dose; 0% is about no effect
Pf growth 96h: P. falciparum growth inhibition at 96 hours. actives 6.9% (n = 320,000). Potency, µM (top dose mostly 28.7 µM), inactives show top-dose activity change, negative = inhibition, hits mostly inhibitors. P. falciparum luciferase reporter growth, 96 h; also: potency is read from the fitted curve at half-maximal effect; % is scaled to controls: 0 for no effect and ±100 for the full control effect
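Luminescence readout: decreased luciferase signal marks inhibited growth of reporter-expressing P. falciparum in infected red cells (2% hematocrit, 0.05% parasitemia final), exposed to compound two generations (96 h, 37 C, 5% CO2).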
Shiga inhibitor: blocks Shiga toxin action in Vero cells; Vero cells, Shiga toxin protein synthesis inhibition reporter; inhibition, % at 38.7 µM; actives 9.2% (n = 290,000); AID 2315; in the data active = inhibition mostly above about 28%, no sharp cut-off; inactive = mostly below about 43%; also: 0% is about no effect
The depositor's hits bear a star; ? = inconclusive; . = not tested or not shown; [ ] = another dose, or the depositor's remark. Sampled rows, rich in hits. Any-hit rate of the full collection: about 21%. Unless noted, calls follow the shape of the dose curve; as a rule, active = well fitted inhibition curve with a large enough effect; inconclusive = small, poorly fitted or top-dose-only effect, or another doubt; inactive = no such curve, though single readings can be large or run the other way.

SMILES | SARS PLpro yeast | Pf growth 48h | NS1 function inh | Cycloheximide cs | Pf growth 96h | Shiga inhibitor
COCCn1c(C)cc(/C=C2/NC(=O)N(c3cccc(Cl)c3)C2=O)c1C | 0% | 1%[5.75 µM] | . | 38* | ? | 64*
C=CCn1c(N)c(C(=O)Nc2ccccc2OC)sc1=S | -21% | 22% | -19% | -3 | . | -10
Cc1ccc(C(=O)Cn2nnc(-c3ccccc3)n2)cc1 | 0% | 38% | -2% | 21 | 22% | 82*
O=C(CN1CCN(Cc2ccc(F)cc2Cl)C1=O)NCCc1ccccc1 | 0% | . | -1% | 14* | ? | 16
CCC(C(=O)N1CCCCCC1)n1nc(C)n2c(cc3occc32)c1=O (stereo not given) | 10% | 14% | 24% | 5 | 1% | -9
O=C(O)CSCC(=O)N1CCc2c([nH]c3ccccc23)C1C(F)(F)F (stereo not given) | 1% | 16%[0.00184 µM] | -3% | -5 | 6% | -8
COC(=O)C(NS(=O)(=O)c1cccc(S(=O)(=O)NC(C(=O)OC)c2ccccc2)c1)c1ccccc1 (stereo not given) | -14% | -13% | 11% | -4 | ? | 12
CCN1CCC(N2CCN(c3ccc(Cl)cc3)CC2)CC1 | 8% | -1% | 2% | 1 | 24% | -4
Cc1ccc(NC(=O)C2CCN(C(=O)NC3CCCCC3)CC2)c(C)c1 | -3% | ? | 4% | -2 | ? | -3
Cc1cccc(CS(=O)(=O)c2ncc(CO)n2C)c1 | -2% | . | 4% | -3 | 4% | 2
Cc1cnc(C(=O)N2CCN(S(=O)(=O)c3cccc(Br)c3)CC2)cn1 | 26% | . | . | . | . | .
Cc1cc(NC(=O)COC(=O)c2cc(S(=O)(=O)N(C)C)ccc2Cl)no1 | -14% | -17% | . | . | 18% | .
Cc1ccc(NC(=O)COC(=O)c2ccnn2C)cc1 | -4% | 28% | -8% | 32* | ? | 93
CN(C)S(=O)(=O)c1ccc(Cl)c(NC(=O)CN2C(=O)NC3(CCc4ccccc43)C2=O)c1 (stereo not given) | 2% | ? | . | . | -22% | .
Cc1nc(-c2ccc(F)cc2)c(CC(=O)N(C)CC(=O)Nc2ccc(Br)cc2C)s1 | -4% | 5.2µM* | . | . | ? | .
O=C(/C=C/c1ccc(OC2CSC2)cc1)c1ccccc1 | -8% | 131% | -18% | 47* | ? | 125*
C/C=C(\C=C\[C@@H](C)C/C=C/CC/C=C/C=C\C[C@@H](OC)/C(C)=C\C=C(C)C)CC(=O)O | . | . | . | 13 | . | 25
COc1ccc(/C=C/C(=O)c2cc(Br)ccc2O)cc1OC | 0% | -24% | 0% | -3 | ? | 9
O=C(CCCc1ccccc1)NCCc1ccc(F)cc1 | 8% | -12% | -29% | 29* | 8% | 92*
Cc1ccc(CNC(=O)c2cc(-c3ccccc3C)nn2CC2CC(c3cccnc3)=NO2)cc1 (stereo not given) | -8% | . | . | . | . | .
COc1ccc([C@H]2CC(=O)C=C(c3cccc4c3Oc3ccccc3S4)C2)cc1 | -5% | -2% | . | . | ? | .
COc1ccc(-c2csc(N(Cc3ccccc3)C(=O)COc3ccc(Cl)cc3)n2)cc1 | 0% | 1% | -8% | -1 | ? | -2
CCN(CC)S(=O)(=O)c1cccc(-n2c(O)c(C=Nc3ccccc3C(=O)O)c3ccccc3c2=O)c1 | -1% | 13µM* | 4% | 0 | 7.4µM* | 1
Cc1c(C#N)c2ccccc2n1CC(=O)N1CCCc2ccccc21 | 2% | 3.3µM* | -3% | -1 | 36% | -16
O=C(O)CN1CCN(Cc2ccc(F)cc2Cl)C1=O | 5% | ? | ? | 2 | 8.3µM* | -6
COc1cc(/C=N/N(c2ccccc2)c2ccccc2)ccc1O | 26% | 5% | -56% | -3 | ? | -3
Cc1ccc2[nH]c(=O)c(CN(CCCN3CCOCC3)C(=O)Nc3cccc(Cl)c3)cc2c1 | -18% | 8.3µM* | -11% | 1 | 1% | -4
Brc1ccccc1-n1nnc(-c2cccnc2)n1 | -2% | 39% | -9% | 29* | 4% | 33
CCOc1ccccc1CNS(=O)(=O)c1cc(-c2cc(C)no2)ccc1OC | ? | 5% | -4% | 17 | 12µM* | -2
COc1ccc(CNc2ncc(-c3cccc([N+](=O)[O-])c3)n2C)c(OC)c1OC | -3% | -4% | -15% | -2 | 4.7µM* | -5
